According to PubChem BioAssay (NCI):
About 79,000 compounds went through this panel and 15% of them were active in at least one assay; those are over-represented in the sample as a whole. No stated cut-off is given here; in the data, active means growth inhibition above about 70%; inactive means the rest.

How the values were obtained:
[1] = NCI Yeast Anticancer Drug Screen. Data for the rad50 strain (AID 155);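 further: 0% = growth of vehicle-only cultures of the same strain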; details: S. cerevisiae rad50 strain growth inhibition; at 50.0 µM; hits give high values
Method in brief: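 Compounds were tested on a yeast strain with an engineered DNA damage repair alteration; the reported value is growth inhibition normalised to vehicle treatment.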

[2] = NCI Yeast Anticancer Drug Screen. Data for the mec2-1 strain (AID 157); details: S. cerevisiae mec2-1 strain, at 50.0 µM, hits give high values
Method in brief: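 Compounds were applied to mec2-1 yeast cells. Their growth was then compared with that of vehicle-treated cultures to give growth inhibition.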

[3] = NCI Yeast Anticancer Drug Screen. Data for the sgs1 mgt1 strain (AID 161);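 further: 0% = growth of cultures given vehicle only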; details: S. cerevisiae sgs1 mgt1 strain, at 50.0 µM, hits give high values
Method in brief: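 This yeast growth screen uses a strain with defined DNA-repair lesions; compound-treated growth is compared with vehicle-treated growth.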

[4] = NCI Yeast Anticancer Drug Screen. Data for the cln2 rad14 strain (AID 165);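 further: 0% = growth equal to vehicle treated cultures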; details: S. cerevisiae cln2 rad14 strain, at 50.0 µM, hits give high values
Method in brief: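 Strain: cln2 rad14 yeast, altered in cell cycle control and DNA damage repair. Read-out: growth inhibition vs vehicle.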

[5] = NCI Yeast Anticancer Drug Screen. Data for the bub3 strain (AID 167); details: S. cerevisiae bub3 mutant strain, at 50.0 µM, hits give high values
Method in brief: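 Growth of a checkpoint-deficient yeast mutant is measured after compound exposure. Values represent inhibition relative to vehicle.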

[6] = NCI Yeast Anticancer Drug Screen. Data for the mlh1 rad18 strain (AID 175); details: S. cerevisiae mlh1 rad18 strain growth inhibition; at 50.0 µM; hits give high values
Method in brief: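 A repair-deficient yeast strain is exposed to test compound, and growth is scored relative to vehicle-treated controls.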

Measured: growth inhibition

CC(=O)N(C)Cc1c(O)ccc2ccccc12
inactive: [1] -7.25% | [2] -21.2% | [3] -9.9% | [4] -9.4% | [5] -2.25% | [6] 12.7%

CC(=O)OCCC(=O)Nc1cc([N+](=O)[O-])ccc1OCc1ccccc1
inactive: [1] 7.05% | [2] 1.6% | [3] -6.45% | [4] -3.8% | [5] 3.65% | [6] -16%

CC1(OC(=O)Nc2ccccc2)CCCCC1
inactive: [1] 5.75% | [2] -0.8% | [3] 0.9% | [4] 3.55% | [5] 3.55% | [6] -9.95%

COC1OC(OC2OC=C3C(=O)OC4CC(C)C2C34)C(O)C(O)C1O (configuration not stated)
inactive: [1] -17.1% | [2] -34.2% | [3] -18.7% | [4] -14.3% | [5] -33.4% | [6] -29.1%

OCC1OCOC1C1OCOC1CO (configuration not stated)
inactive: [1] 0.55% | [2] 4.35% | [3] 3.95% | [4] 2.9% | [5] -2.55% | [6] -3.45%

NCCNCc1ccncc1
inactive: [1] -38% | [2] -41.5% | [3] -58.5% | [4] -11.3% | [5] -47.2% | [6] -27.2%

N#CC1(Cc2ccccc2)c2ccccc2-c2ccccc21
inactive: [1] 34.2% | [2] 27.8% | [3] 28.8% | [4] 1.85% | [5] 24.9% | [6] 45%

CC1(C)N=C(Oc2ccccc2)n2nccc2N1
inactive: [1] -12.6% | [2] -15.6% | [3] -14.6% | [4] 2.55% | [5] -18.3% | [6] -29.6%

O=C1CC2COc3ccc(OCCN4CCCC4)cc3C2=NN1c1ccccc1 (configuration not stated)
inactive: [1] -4.75% | [2] 16.9% | [3] -22.7% | [4] -18.9% | [5] 2.15% | [6] 1.1%

N#CCC(=O)Nc1ccccc1
inactive: [1] 37% | [2] 15.7% | [3] 5.8% | [4] -11.8% | [5] 6.25% | [6] 26.2%

Clc1ccc(Cl)c(NNc2cc(Cl)ccc2Cl)c1
inactive: [1] -29.1% | [2] -45.5% | [3] -3.9% | [4] -0.9% | [5] -39.5% | [6] -34.5%

COC(=O)C1(F)C(=O)NC(=O)NC1OC (configuration not stated)
inactive: [1] 35.5% | [2] 16.6% | [3] 56.4% | [4] 10.3% | [5] 11.7% | [6] 31%

CCCCC/C(C)=C\CBr
inactive: [1] -7.65% | [2] -2.65% | [3] -7.1% | [4] -22.9% | [5] -10.6% | [6] -3%

O=c1[nH]cc(CO)c(=O)[nH]1
inactive: [1] 0.35% | [2] 4.8% | [3] -1.7% | [4] 6% | [5] 11.9% | [6] -4%

NNc1nc2ccc([N+](=O)[O-])cc2s1
inactive: [1] 13.7% | [2] -8.55% | [3] -1% | [4] -22% | [5] -9.75% | [6] 22.2%

O=C1/C(=C/c2ccc(O)cc2)CCc2ccc([N+](=O)[O-])cc21
inactive: [1] -10.3% | [2] -1.15% | [3] 9.45% | [4] 13.8% | [5] -0.8% | [6] -55.4%

CCOC(=O)c1cc(-c2ccccc2)c(-c2ccccc2)c(-c2ccccc2)c1-c1ccccc1
inactive: [1] 28.4% | [2] 9.15% | [3] 19.6% | [4] 18.3% | [5] 2.75% | [6] 14.6%

Cc1ccc2c(c1)[nH]c(=S)n2C=C(C#N)C#N
inactive: [1] -23.6% | [2] -42.4% | [3] -1.1% | [4] 0.75% | [5] -0.55% | [6] -5.15%

CCC1=CC(=O)C(CC)=CC1=O
inactive: [1] 3.05% | [2] 25.2% | [3] -2.15% | [4] -23.7% | [5] 1.95% | [6] 15.6%

CC1SC2(C(=O)Nc3ccccc32)N(c2ccc(O)cc2)C1=O (configuration not stated)
inactive: [1] 6.25% | [2] -2.75% | [3] 9.45% | [4] 2% | [5] 7.9% | [6] 14.8%

COc1ccc(C[N+](C)(C)N)cc1OC
inactive: [1] -13.8% | [2] -18.2% | [3] -21.9% | [4] -9.7% | [5] -40.5% | [6] -34.1%

CCOC(=O)c1ccc(NC(NC(=O)CC)(C(F)(F)F)C(F)(F)F)cc1
inactive: [1] -26.6% | [2] -20.4% | [3] -69.2% | [4] -19.1% | [5] -8.9% | [6] -54%

O=c1[nH]c2c(Cl)c(Cl)cc(Cl)c2o1
inactive: [1] 51.1% | [2] 6.4% | [3] 23.9% | [4] 48.2% | [5] 13.6% | [6] 43.6%

CN(C)c1ccc2c(N(C)C)cc(N(C)C)[n+](C)c2c1
inactive: [1] 7.8% | [2] -23.1% | [3] -12.8% | [4] 15.2% | [5] -2% | [6] -22.4%

C[N+]1(C)N=C(c2ccccc2)C=C1[O-]
inactive: [1] 13.4% | [2] -9.75% | [3] -6.65% | [4] -53.9% | [5] -2.5% | [6] -3.85%

CC1(C)SC2C(C(=O)O)N=C(Cc3ccccc3)N2C1C(=O)O (configuration not stated)
inactive: [1] 3.2% | [2] -17.9% | [3] -23.4% | [4] 1.45% | [5] -34% | [6] -7.05%

O=C1C(=Cc2ccc([N+](=O)[O-])o2)C(=O)N(CCc2ccccc2)S(=O)(=O)N1CCc1ccccc1
inactive: [1] 38.9% | [2] -3.65% | [3] 10.8% | [4] -22.5% | [5] -6.6% | [6] 2.4%

Cc1[nH]c2ccccc2c1C(c1cc(Cl)cc(Cl)c1O)c1c(C)[nH]c2ccccc12
inactive: [1] 29.8% | [2] 26.1% | [3] 25.8% | [4] -1.9% | [5] -5.05% | [6] 37.8%

CCOC(=O)C(Cc1cc(N)c(O)c(N)c1)NC(C)=O (configuration not stated)
inactive: [1] 1.95% | [2] -4.95% | [3] -1.5% | [4] 6.8% | [5] -1.45% | [6] -0.85%

O=C1C(=O)N(CN2CCCCC2)c2ccccc21
inactive: [1] 10.4% | [2] -40.9% | [3] 26.4% | [4] 10.9% | [5] 22.4% | [6] 17.9%

CC(=O)NC(c1ccc(Cl)cc1)(c1ccc(Cl)cc1)C(Cl)(Cl)Cl
inactive: [1] -18.6% | [2] -35% | [3] -7.4% | [4] 8.5% | [5] 10.4% | [6] -3.25%

O=C(O)Cc1ccc(Oc2ccc(CC(=O)O)cc2)cc1
inactive: [1] -4.15% | [2] -9.5% | [3] 1.85% | [4] -48.8% | [5] -8.75% | [6] 0.55%

Cc1cccc(CC(O)c2ccc(C=O)cc2)n1 (configuration not stated)
inactive: [1] 20.6% | [2] 14.7% | [3] 6.75% | [4] 5.65% | [5] 14.4% | [6] 37.5%

CCC1(C)OCC(CCCCO)O1 (configuration not stated)
inactive: [1] -16.2% | [2] -14.9% | [3] -9.4% | [4] -34.9% | [5] -11.4% | [6] 14.3%

CCCCCCCCCCCC(=O)Nc1ccc(N(C)C(C)=O)cc1
inactive: [1] -14.4% | [2] -3.95% | [3] -9.1% | [4] -1.35% | [5] 7.2% | [6] -10.1%

Cn1c2c(c3ccccc31)CC1c3c(c4ccccc4n3C)CC21 (configuration not stated)
inactive: [1] -79% | [2] -51% | [3] -49% | [4] -26.2% | [5] -18.6% | [6] -45.4%

O=C1CCN(Cc2ccco2)C(=O)N1
inactive: [1] 1% | [2] -12.3% | [3] 10.9% | [4] -41% | [5] -5.7% | [6] 10.2%
